# Experimental data taken from PubChem BioAssay (NCATS).
# Inconclusive results are not listed. Some of the results follow. The source made the active and inactive calls. Unless noted, calls follow the shape of the full dose curve.
# Columns and labels:
# [1] = qHTS for Inhibitors of the Functional Ribonucleoprotein Complex (vRNP) of Lassa (LASV) Arenavirus: Viability assay - alamar blue signal for LASV Primary Screen (AID 1347083; calls by dose curve; tested in HEK293 reporter line; also: nearly all actives have a fitted effect of over 80% in size; also: potency is read from the fitted curve at half-maximal effect)
# [2] = qHTS for Inhibitors of the Functional Ribonucleoprotein Complex (vRNP) of Lymphocytic Choriomeningitis Arenaviruses (LCMV): Viability assay - alamar blue signal for LCMV Primary Screen (AID 1347085; calls by dose curve; tested in HEK293 reporter line; also: nearly all actives have a fitted effect of over 80% in size; also: potency is read from the fitted curve at half-maximal effect)
# [3] = Cytotoxicity counterscreen for inhibitors of SARS-CoV-2 cell entry (AID 1645845); also: nearly all actives have a fitted effect of over 50% in size; also: potency is read from the fitted curve at half-maximal effect
# In short: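 HEK293-ACE2 cells (Expi293F stably expressing human ACE2) seeded overnight, then compound for 1 h plus 48 h at 37C. Viability as ATP content by luminescence; normalized to wells with cells and media-only wells.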
# [4] = Primary qHTS to identify inhibitors of SARS-CoV-2 cell entry (AID 1645846); conditions: activity change, negative = inhibition: at 57.1 µM (top of the series) unless noted; also: nearly all actives have a fitted effect of over 45% in size
# In short: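 HEK293-ACE2 (Expi293F, stable hACE2), 1500 cells/well, o/n 37C; cpd 23 nL pin, 1 h; MLV-PP w/ SARS-CoV-2-S (Wuhan-Hu-1, Δ19 C-term); 48 h 37C; Bright-Glo luminescence; normalized vs S-PP and bald PP.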
# [5] = Confirmatory qHTS to identify inhibitors of SARS-CoV-2 cell entry (AID 1645844); also: potency is read from the fitted curve at half-maximal effect; nearly all actives have a fitted effect of over 45% in size
# In short: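 HEK293-ACE2 cells were pretreated 1 h with compound, then infected with MLV-based pseudoparticles bearing C-terminally truncated Wuhan-Hu-1 spike for 48 h at 37C; luciferase luminescence normalized to spike PP and bald PP wells.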
# [6] = VSVG counterscreen qHTS to identify inhibitors of SARS-CoV-2 cell entry (AID 1645847); also: potency is read from the fitted curve at half-maximal effect; nearly all actives have a fitted effect of over 65% in size
# In short: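 Expi293F/hACE2 cells, overnight plating; cpd 1 h, 37C/5% CO2; + VSV-G PP (MLV pseudotyping), 48 h; supernatant removed, Bright-Glo luciferase read. Norm: VSV-G PP and bald PP wells.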
# [7] = Inducers of the Endoplasmic Reticulum Stress Response (ERSR) in human glioma: Validation (AID 504836; active = well fitted curve in the direction sought with a large enough effect; an effect the other way counts as inactive or inconclusive; also: 0% is about no effect)
# In short: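 Stably transfected U87-MG glioma cells carrying a GRP78-based luciferase sensor; 16 h compound incubation. Luminescence end-point read 10 min after Bright-Glo addition at room temperature.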
# [8] = Primary qHTS for inhibitors of SARS-S pseudo-typed particle cell entry (AID 1479145); also: nearly all actives have a fitted effect of over 45% in size
# [9] = Primary qHTS for Huh7 cytotoxicity: counterscreen for inhibitors of MERS-S pseudotyped particle cell entry (AID 1479147); conditions: outcome: dose series up to 57.1 µM unless noted; also: % is scaled to controls: 0 for no effect and ±100 for the full control effect
# [10] = Primary qHTS for inhibitors of MERS-S pseudo-typed particle cell entry (AID 1479149); also: nearly all actives have a fitted effect of over 60% in size
# [11] = Primary qHTS for Vero E6 cytotoxicity: counterscreen for inhibitors of SARS-S pseudo-typed particle cell entry (AID 1479150); conditions: outcome: dose series up to 57.1 µM unless noted; also: % is scaled to controls: 0 for no effect and ±100 for the full control effect
# [12] = target: Alpha-galactosidase (Coffea arabica) (UniProt Q42656); assay: Counterscreen for Glucocerebrosidase Inhibitors: qHTS Assay for Coffee Bean alpha-Galactosidase at pH 4.5 (AID 957; active = well fitted curve in the direction sought with a large enough effect; an effect the other way counts as inactive or inconclusive;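 also: plate controls were enzyme alone for no effect and no enzyme for full effect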)
# In short: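 Green coffee bean enzyme (2 nM final) was incubated with compounds (0.7 nM to 77 uM) and 4-methylumbelliferyl alpha-D-galactopyranoside (80 uM final) in 50 mM citric acid, 0.005% Tween-20, pH 4.5, 20 min at room temperature; AC50 from Hill fits.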
# [13] = Confirmatory qHTS for VERO E6 Cytotoxicity Assay: Counterscreen for SARS-CoV-2 CPE Assay (AID 1508605); also: potency is read from the fitted curve at half-maximal effect; nearly all actives have a fitted effect of over 60% in size
# [14] = target: Alpha-galactosidase (Coffea arabica) (UniProt Q42656); assay: Counterscreen for Glucocerebrosidase Inhibitors: qHTS Assay for Coffee Bean alpha-Galactosidase at pH 5.9 (AID 998; active = well fitted curve in the direction sought with a large enough effect; an effect the other way counts as inactive or inconclusive;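 also: plate controls were uninhibited enzyme for no effect and no-enzyme basal signal for full effect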)
# In short: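 Green coffee bean enzyme (2 nM) with 4-methylumbelliferyl alpha-D-galactopyranoside (80 uM) in 50 mM citric acid, 0.005% Tween-20, pH 5.9, 20 min at room temperature; compounds 0.7 nM–77 uM. Stopped at pH 10, fluorescence Ex365/Em440; Hill-fit AC50.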
# [15] = target: Peroxisome proliferator-activated receptor delta (Homo sapiens) (UniProt Q03181); assay: qHTS assay for small molecule agonists of peroxisome proliferator-activated receptor delta signaling (AID 588534);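 also: 0% = DMSO basal wells and 100% = positive control agonist at 10 µM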
# In short: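 Cell-based beta-lactamase reporter assay run in agonist mode: cells seeded and incubated 5 hrs at 37 C, compounds added and incubated 18 hrs at 37 C. CCF4 dye fluorescence read after 2 hrs at RT; EC50 and efficacy from Hill fits.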
# [16] = target: DNA polymerase eta (Homo sapiens) (UniProt Q9Y253); assay: qHTS for Inhibitors of Polymerase Eta: Confirmatory Assay for Cherry-picked Compounds (AID 720502; active = well fitted curve in the direction sought with a large enough effect; an effect the other way counts as inactive or inconclusive; also: potency is read from the fitted curve at half-maximal effect); conditions: Pol eta primer extension, TAMRA/BHQ fluorescence, 10 min
# In short: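 10 nM Pol eta + cpd, 15 min RT; start w/ 50 nM final primer/TAMRA-reporter/BHQ-2-template substrate; kinetic read 0 and 10 min, ex 525/em 598 nm. Buffer-only wells = negative control.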
# [17] = qHTS profiling of the MIPE4 collection as inhibitors of Plasmodium falciparum (3D7) proliferation (AID 743344; call rule not given here;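 also: scaled between DMSO vehicle wells and 0.29 µM artemisinin as full inhibition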); conditions: P. falciparum 3D7 in erythrocytes, SYBR Green DNA fluorescence, 72 h; at 28.5 µM (top of the series) unless noted
# In short: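 Erythrocytes infected with P. falciparum (0.3% parasitemia, 2.5% hematocrit) incubated with compounds 72 h at 37 C, 5% CO2. Lysis with saponin/Triton buffer containing SYBR Green I, overnight at room temperature in the dark; DNA fluorescence (485/535 nm) normalised to 0.29 uM artemisinin and DMSO.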
# Sequence of Alpha-galactosidase (Coffea arabica) (Q42656 whole entry, looked up): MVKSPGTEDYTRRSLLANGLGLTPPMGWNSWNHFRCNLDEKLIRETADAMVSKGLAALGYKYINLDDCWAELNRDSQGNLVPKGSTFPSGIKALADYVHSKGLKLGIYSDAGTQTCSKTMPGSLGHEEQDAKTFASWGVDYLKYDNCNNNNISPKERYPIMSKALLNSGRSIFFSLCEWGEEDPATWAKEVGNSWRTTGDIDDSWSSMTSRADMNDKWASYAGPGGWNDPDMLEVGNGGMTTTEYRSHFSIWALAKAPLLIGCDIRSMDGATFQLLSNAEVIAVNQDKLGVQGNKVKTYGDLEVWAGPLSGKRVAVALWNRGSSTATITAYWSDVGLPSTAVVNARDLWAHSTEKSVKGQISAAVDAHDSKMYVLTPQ
# Sequence of DNA polymerase eta (Homo sapiens) (Q9Y253 whole entry, looked up): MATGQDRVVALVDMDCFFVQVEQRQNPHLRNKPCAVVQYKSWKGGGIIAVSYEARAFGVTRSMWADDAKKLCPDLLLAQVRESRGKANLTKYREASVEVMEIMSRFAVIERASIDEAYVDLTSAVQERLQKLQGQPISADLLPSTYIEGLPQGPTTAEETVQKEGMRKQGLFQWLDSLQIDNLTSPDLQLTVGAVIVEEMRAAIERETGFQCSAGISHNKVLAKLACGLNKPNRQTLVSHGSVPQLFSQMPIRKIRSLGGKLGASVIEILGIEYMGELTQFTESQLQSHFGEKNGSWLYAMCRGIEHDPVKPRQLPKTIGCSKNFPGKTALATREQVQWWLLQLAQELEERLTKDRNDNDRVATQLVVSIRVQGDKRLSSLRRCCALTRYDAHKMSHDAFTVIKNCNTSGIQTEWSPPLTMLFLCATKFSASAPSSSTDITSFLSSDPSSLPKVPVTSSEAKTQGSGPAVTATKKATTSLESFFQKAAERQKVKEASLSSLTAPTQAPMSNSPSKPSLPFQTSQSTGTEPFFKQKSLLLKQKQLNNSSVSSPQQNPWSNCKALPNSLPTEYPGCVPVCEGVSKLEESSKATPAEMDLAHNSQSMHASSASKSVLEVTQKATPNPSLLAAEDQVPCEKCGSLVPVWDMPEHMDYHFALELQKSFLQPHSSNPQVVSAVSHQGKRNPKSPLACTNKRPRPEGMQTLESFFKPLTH
# Sequence of Peroxisome proliferator-activated receptor delta (Homo sapiens) (Q03181 whole entry, looked up): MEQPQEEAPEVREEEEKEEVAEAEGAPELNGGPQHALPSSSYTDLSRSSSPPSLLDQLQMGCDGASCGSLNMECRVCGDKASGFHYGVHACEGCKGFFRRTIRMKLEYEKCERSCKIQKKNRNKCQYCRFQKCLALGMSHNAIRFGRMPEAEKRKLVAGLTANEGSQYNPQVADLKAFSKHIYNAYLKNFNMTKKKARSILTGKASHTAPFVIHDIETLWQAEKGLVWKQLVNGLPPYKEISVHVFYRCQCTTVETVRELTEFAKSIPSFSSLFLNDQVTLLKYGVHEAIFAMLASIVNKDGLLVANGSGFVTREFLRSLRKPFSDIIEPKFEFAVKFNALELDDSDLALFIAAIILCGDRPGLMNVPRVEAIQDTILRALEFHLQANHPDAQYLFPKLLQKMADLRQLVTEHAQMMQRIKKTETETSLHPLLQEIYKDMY
smiles,measurement,setting,value
O=C(Nc1cn[nH]c1-c1nc2ccc(CN3CCOCC3)cc2[nH]1)NC1CC1,Potency,[1],7.69 µM (active)
same,Potency,[2],1.93 µM (active)
same,Potency,[3],15.8 µM (active)
same,"activity change, negative = inhibition",[4],-95.5%
COc1ccc(F)c(F)c1C(=O)c1cnc(NC2CCN(S(C)(=O)=O)CC2)nc1N,Potency,[1],2.73 µM (active)
same,Potency,[2],6.11 µM (active)
same,Potency,[5],0.0681 µM (active)
same,"activity change, negative = inhibition",[4],-92.2%
same,Potency,[6],0.0681 µM (active)
Nc1nc(N)c(N=O)c(OCC2CCCCC2)n1,outcome,[7],inactive
same,Potency,[1],15.3 µM (active)
same,Potency,[2],21.7 µM (active)
same,"activity change, negative = inhibition",[4],-7.15%
O=C(CC12CC3CC(CC(C3)C1)C2)Nc1cccc2nc(NCCNCCO)ccc12,Potency,[1],21.7 µM (active)
same,Potency,[2],24.3 µM (active)
same,Potency,[3],inactive
CC(C)NC[C@H](O)COc1cccc2ccccc12,outcome,[7],inactive
same,Potency,[1],inactive
same,Potency,[2],inactive
N#Cc1c(NC(=O)c2cccc3ccccc23)sc2c1CCCC2,Potency,[1],0.769 µM (active)
same,Potency,[2],1.09 µM (active)
same,Potency,[5],1.08 µM (active)
same,"activity change, negative = inhibition",[4],-63.8%
same,Potency,[6],0.764 µM (active)
CN[C@@H](C)C(=O)N[C@H]1CN(C(=O)CC(C)C)CC[C@H]2CC[C@@H](C(=O)NC(c3ccccc3)c3ccccc3)N2C1=O,Potency,[1],3.43 µM (active)
same,Potency,[2],12.2 µM (active)
same,Potency,[3],inactive
same,"activity change, negative = inhibition",[4],1.03%
CC(C(=O)O)c1ccc(C(=O)c2cccs2)cc1 (stereo not drawn),Potency,[1],inactive
same,Potency,[2],inactive
same,Potency,[8],inactive
same,outcome,[9],inactive
same,Potency,[10],inactive
same,outcome,[11],inactive
same,Potency,[4],inactive
O=C1NC(=O)c2cc(Nc3ccccc3)c(Nc3ccccc3)cc21,outcome,[12],inactive
same,outcome,[7],inactive
same,Potency,[13],11.2 µM (active)
CCCCCCN(CCCCCC)C(=O)Cc1c(-c2ccc(F)cc2)[nH]c2ccccc12,outcome,[12],inactive
same,outcome,[14],inactive
same,outcome,[7],inactive
C[C@]12CC[C@@H]3c4ccc(O)cc4CC[C@H]3[C@H]1CC[C@H]2O,Potency,[15],inactive
C[C@@H]1C[C@@H]2O[C@H]2/C=C\C=C\C(=O)Cc2c(Cl)c(O)cc(O)c2C(=O)O1,Potency,[16],26.9 µM (active)
CN(C)CCOc1ccc(C(=C(CCCl)c2ccccc2)c2ccccc2)cc1,"parasite growth, % of DMSO control",[17],67.8%
Cc1c(NC(=O)OC[C@@H]2COCCN2)cn2ncnc(Nc3ccc4c(cnn4Cc4cccc(F)c4)c3)c12,Potency,[13],11.2 µM (active)
Cc1cc(C(=O)N2CCN(c3cccc(Cl)c3)CC2)n(-c2ccccc2)n1,Potency,[5],6.81 µM (active)
same,Potency,[6],3.41 µM (active)
COc1ccc(S(=O)(=O)Nc2cccnc2Nc2ccc(O)cc2)cc1,Potency,[5],1.21 µM (active)
same,Potency,[6],0.541 µM (active)
O=C1NC(=O)/C(=C/c2ccc3nccnc3c2)S1,outcome,[7],inactive
same,Potency,[2],inactive
same,Potency,[3],inactive
same,Potency,[4],inactive
